Measurements taken from PubChem BioAssay (NCATS).
Records with an inconclusive call do not appear. A number with no mark means an inactive call. The source made the active and inactive calls. Calls follow the shape of the dose curve; as a rule, active = well fitted cell-killing curve with a large enough effect; inconclusive = small, poorly fitted or top-dose-only effect, or effect the other way; inactive = no such curve, though single readings can be large or run the other way.

test: Quantitative High-Throughput drug screen in 47 multiple myeloma cell lines against the NCATS MIPE library collection: OCIMY5_PLB cell viability assay (AID 1918988); details: OCI-MY5 myeloma viability, ATP luminescence, 48 h; series mostly up to 45.8 µM; viability, % of control: at the top concentration; also: nearly all actives have a fitted effect of over 65% in size
Excerpt: PI: Beverly A. Mock Ph.D.
Laboratory of Cancer Biology and Genetics,
Center for Cancer Research, National Cancer Institute,
National Institute of Health, Bethesda, Maryland
Drug resistance and disease progression are common in multiple myeloma (MM) patients, underscoring the need for new therapeutic combinations. […] We hypothesized that effective combinations would reduce MYC expression and enhance p16 activity. […] These preclinical data identify potentially useful drug combinations for evaluation in drug-resistant MM and reveal potential mechanisms of combined drug sensitivity.
Described herein is the primary MIPE qHTS used to cherrypick compounds. Validated compounds were then further tested for potential synergistic activiy.
[1] Peat TJ, Gaikwad SM, Dubois W, Gyabaah-Kessie N, Zhang S, Gorjifard S, Phyo Z, Andres M, Hughitt VK, Simpson RM, Miller MA, Girvin AT, Taylor A, Williams D, D'Antonio N, Zhang Y, Rajagopalan A, Flietner E, Wilson K, Zhang X, Shinn P, Klumpp-Thomas C, McKnight C, Itkin Z, Chen L, Kazandijian D, Zhang J, Michalowski AM, Simmons JK, Keats J, Thomas CJ, Mock BA. Drug combinations identified by high-throughput screening promote cell cycle transition and upregulate Smad pathways in myeloma. Cancer Lett. 2023 Aug 1;568:216284. doi: 10.1016/j.canlet.2023.216284. Epub 2023 Jun 24. PMID: 37356470; PMCID: PMC10408729.
SEQUENCE No. (e.g., 1, 2, 3, etc.); […] (e.g., Cells, Incubation, Reagent, etc.); VALUE and DESCRIPTION.
1; Cells; 5 uL; white, solid bottom 1536-well Greiner assay plate.
2; Compounds; 23 nL; Kalypsis pin tool (Wako USA) equipped with a 1536-well pin head to transfer to the assay plates.
3; Incubation; 48 hours; 37C incubation.
4; Reagent;5uL; CellTiter Glo (Promega).
5; Detector; 425V; Luminescence; Viewlux PerkinElmer.
NOTES (numbers refer to Sequence numbers above)
1. The cell-based screening methods employed in this study were like those previously published. Briefly, the corresponding myeloma cell lines were screened in 1,536-well plates with 500 cells, 5-uL per well for inhibition of cell viability (assessed by measuring ATP levels with CellTiterGlo).
2. NCATS MIPE 4.0 library of approved and investigational drugs were added using the Kalypsis pin tool. Wells treated with DMSO only for 100% viability and media only for 0% viability were used as controls.
3. The assay plates were covered and incubated for 48 hours in a 37C, 5% CO2 incubator with controlled humidity.
4. After 48 hours, CellTilter-GloTM luminescent substrate mix (Promega) reagent was added to the assay plate and plates we incubated for 5 min at room temperature.
5. Signal was measured as median relative luminescence units on a ViewLux (PerkinElmer) multiplate reader.
[1] Heske CM, Davis MI, Baumgart JT, Wilson K, Gormally MV, Chen L, Zhang X, Ceribelli M, Duveau DY, Guha R, Ferrer M, Arnaldez FI, Ji J, Tran HL, Zhang Y, Mendoza A, Helman LJ, Thomas CJ. Matrix Screen Identifies Synergistic Combination of PARP Inhibitors and Nicotinamide Phosphoribosyltransferase (NAMPT) Inhibitors in Ewing Sarcoma. Clin Cancer Res. 2017 Dec 1;23(23):7301-7311. doi: 10.1158/1078-0432.CCR-17-1121. Epub 2017 Sep 12. PMID: 28899971; PMCID: PMC6636827.
Potency is read from the fitted curve at half-maximal effect.

SMILES | Potency | viability, % of control
OCc1ccc(-c2ccc(-c3ccc(CO)s3)o2)s1 | 16.6 µM (active) | 
COC(=O)[C@]12CCC(C)(C)C[C@@H]1[C@@H]1C(=O)C=C3[C@@]4(C)C=C(C#N)C(=O)C(C)(C)[C@@H]4CC[C@@]3(C)[C@]1(C)CC2 | 0.209 µM (active) | 
Fc1cc(-c2cccc3ncc(-c4cnn(C5CCNCC5)c4)nc23)cc(F)c1CN1CCOCC1 | 16.6 µM (active) | 
Cc1cn2c(-c3cn[nH]c3)cnc2c(Nc2ccc(C(=O)N3CCNCC3)cc2F)n1 | 20.9 µM (active) | 
Cc1[nH]nc2ccc(-c3cncc(OC[C@@H](N)Cc4ccccc4)c3)cc12 | 3.32 µM (active) | 
CC1(C)CC(=O)c2c(C(F)(F)F)nn(-c3ccc(C(N)=O)c(NC4CCC(OC(=O)CN)CC4)c3)c2C1 (stereo not given) | 0.187 µM (active) | 
COc1cc2ncnc(Nc3ccc(F)c(Cl)c3)c2cc1NC(=O)C=CCN1CCCCC1 | 16.6 µM (active) | 
C[C@@H](Oc1cc(-n2cnc3ccc(CN4CCN(C)CC4)cc32)sc1C(N)=O)c1ccccc1C(F)(F)F | 0.0469 µM (active) | 
CCn1nnc2c(N3CCOCC3)nc(-c3ccc(NC(=O)Nc4ccc(C(=O)N5CCN(C)CC5)cc4)cc3)nc21 | 0.469 µM (active) | 
Cc1nc2ccc(CN(C)c3ccc(C(=O)N[C@@H](CCC(=O)O)C(=O)O)s3)cc2c(=O)[nH]1 | 5.26 µM (active) | 
COc1c(OCCCN2CCOCC2)ccc2c3n(c(=NC(=O)c4cnc(N)nc4)nc12)CCN3 | 0.102 µM (active) | 
O=C(O)C1(Cc2cccc(Nc3nccs3)n2)CCC(Oc2cccc(Cl)c2F)CC1 (stereo not given) | 0.662 µM (active) | 
CC(=O)OCCN1C(=O)c2c(C)nc3ccc(S(=O)(=O)N4CCOCC4)cc3c2C1=O |  | 158%
CC(C)(C)NC(=O)[C@H]1CN(Cc2cccnc2)CCN1C[C@@H](O)C[C@@H](Cc1ccccc1)C(=O)N[C@H]1c2ccccc2C[C@H]1O | 26.4 µM (active) | 
Cc1c(CN2CCN(S(C)(=O)=O)CC2)sc2c(N3CCOCC3)nc(-c3cnc(N)nc3)nc12 | 0.0526 µM (active) | 
C=CC(=O)Nc1cccc(Oc2nc(Nc3ccc(N4CCN(C)CC4)cc3)ncc2Cl)c1 | 3.32 µM (active) | 
C[C@]12CC[C@H](O)CC1=CCC1C2CC[C@]2(C)C(n3cnc4ccccc43)=CCC12 (stereo not given in full) | 18.7 µM (active) | 
CN1CC[C@@H](c2c(O)cc(O)c3c(=O)cc(-c4ccccc4Cl)oc23)[C@@H](O)C1 | 0.0662 µM (active) | 
Cc1cn(-c2cc(NC(=O)c3ccc(C)c(Nc4nccc(-c5cccnc5)n4)c3)cc(C(F)(F)F)c2)cn1 | 13.2 µM (active) | 
C[C@@H](Oc1cc(-c2cnn(C3CCNCC3)c2)cnc1N)c1c(Cl)ccc(F)c1Cl | 5.26 µM (active) | 

SMILES | Potency | viability, % of control
O=c1[nH]c(=O)n(C2CCCO2)cc1F (stereo not given) | 42.9 µM (active) | 
NC(=O)c1c(OCc2c(F)cc(Br)cc2F)nsc1NC(=O)NCCCCN1CCCC1 | 23.5 µM (active) | 
COc1cc(C)c(Sc2cnc(NC(=O)c3ccc(CNC(C)C(C)C)cc3)s2)cc1C(=O)N1CCN(C(C)=O)CC1 (stereo not given) | 5.26 µM (active) | 
CCN1CCN(CC(=O)Nc2ccc(-c3cccc4c(=O)cc(N5CCOCC5)oc34)c3sc4ccccc4c23)CC1 | 1.05 µM (active) | 
CC(=O)Nc1nc(C)c(-c2ccc(Cl)c(S(=O)(=O)NCCO)c2)s1 | 9.35 µM (active) | 
C[C@@]12O[C@@H](C[C@]1(O)CO)n1c3ccccc3c3c4c(c5c6ccccc6n2c5c31)CNC4=O | 0.526 µM (active) | 
CC1(C)CCC(c2ccc(Cl)cc2)=C(CN2CCN(c3ccc(C(=O)NS(=O)(=O)c4ccc(N[C@H](CCN5CCOCC5)CSc5ccccc5)c(S(=O)(=O)C(F)(F)F)c4)cc3)CC2)C1 | 0.0372 µM (active) | 
O=C(O)[C@H](Cc1c[nH]c2ccccc12)N1C(=O)c2ccccc2C1=O |  | 167% [at 92.2 µM]
Nc1ccn([C@@H]2O[C@H](CO)[C@H](O)C2(F)F)c(=O)n1 | 5.9 µM (active) | 
CC[C@@H]1C(=O)N(C)c2cnc(Nc3ccc(C(=O)NC4CCN(C)CC4)cc3OC)nc2N1C1CCCC1 | 0.0372 µM (active) | 
Nc1ncnc2c1c(-c1cccc(OCc3ccccc3)c1)cn2C1CC(CN2CCCC2)C1 (stereo not given) | 7.43 µM (active) | 
Cc1ccc(NC(=O)C2(c3ccc4c(c3)OC(F)(F)O4)CC2)nc1-c1cccc(C(=O)O)c1 | 0.0469 µM (active) | 
CN1CCN(c2cc(C(=O)Nc3ccc4c(c3)-c3c(c(C(N)=O)nn3-c3ccc(F)cc3)CC4)c(Cl)cn2)CC1 | 2.96 µM (active) | 
CC(C)[C@H](C(=O)Nc1ccc(C(=O)NO)cc1)c1ccccc1 | 0.526 µM (active) | 
O=C(NC1CCNCC1)c1[nH]ncc1NC(=O)c1c(Cl)cccc1Cl | 0.0743 µM (active) | 
Cc1coc2c1C(=O)C(=O)c1c-2ccc2c1CCCC2(C)C | 14.8 µM (active) | 
C[C@@H]1CN(CC(=O)Nc2ccc3c(c2)Cc2cccc(-c4cc(=O)cc(N5CCOCC5)o4)c2S3)C[C@H](C)O1 | 20.9 µM (active) | 
COCCOc1ccc2c(c1)ncn2-c1ccc2cccc(N3CCC(N)CC3)c2n1 | 0.235 µM (active) | 
COc1ccc(CC2SC(=O)NC2=O)cc1C(=O)NCc1ccc(C(F)(F)F)cc1 (stereo not given) |  | 174%
Cc1cc(CN2CCN(c3c(Br)cnc4nc(-c5ccc(N6CCN(C)CC6)cc5)[nH]c34)CC2)no1 | 7.43 µM (active) | 
